Inconclusive results are not listed. Entries that show only a call come without a potency. Values without a mark were called inactive. The source made the active and inactive calls. The call rests on the fitted dose curve; in most records, active means well fitted curve in the direction sought with a large enough effect; inconclusive means small, poorly fitted or top-dose-only effect, or another doubt; inactive means no such curve, though single readings can be large; an effect the other way counts as inactive or inconclusive.
What was measured:
[1] = target: Aldehyde dehydrogenase, mitochondrial (Homo sapiens) (UniProt P05091); assay: qHTS for Inhibitors of the Aldehyde Dehydrogenase Family (ALDH2) Primary screen (AID 2061308); further: nearly all actives have a fitted effect of over 55% in size
[2] = target: Retinaldehyde dehydrogenase 3 (Homo sapiens) (UniProt P47895); assay: qHTS for Inhibitors of the Aldehyde Dehydrogenase Family (ALDH1A3) Primary screen (AID 2061315)

SMILES	Potency [1]	Potency [2]	activity change, negative = inhibition [1]	activity change, negative = inhibition [2]
CCNC(=O)c1ccc(-c2ccc3ncnc(NCCc4cnc[nH]4)c3c2)o1	inactive	inactive		
Cc1nc(CNc2ncnc3ccc(-c4ccoc4)cc23)cs1	inactive	inactive		
Cc1cc(N[S+](=O)([O-])c2ccc(NC(=O)Cc3cccc(Cl)c3Cl)cc2)no1	inactive	inactive		
Clc1ccc(CSc2nc3ncc(Br)cc3[nH]2)cc1Cl	inactive	inactive		
CC(C)c1ccccc1-c1nc(NCc2ccc(-c3cccnc3)cc2)c2occc2n1	inactive	inactive		
CCN(CC)CCCCn1c(-c2ccccc2)nc2c(NC3CCCCC3)nc(C)nc21	inactive	inactive		
CC1=C(C(=O)NC2CCCCC2)C(c2ccccc2Br)N=C(Nc2nc3ccccc3o2)N1 (stereo not drawn)	inactive	inactive		
O=C(O)c1ccc2c(c1)C(=O)N([C@H](Cc1c[nH]c3ccccc13)C(=O)O)C2=O	inactive	inactive		
Cc1noc(C)c1-c1ccc(Nc2nc(-c3ccncc3)nc3ccccc23)cc1F	inactive	inactive		
c1cncc(CNc2ncnc3ccc(-c4ccc5c(c4)OCCO5)cc23)c1	inactive	inactive		
COc1ccccc1-c1csc2ncnc(Sc3nnnn3C)c12	inactive	inactive		
COc1ccc(C(=O)O[C@H]2C=COC=C3C=C4C(=O)N(C)C(=S)C(=O)N4[C@@H]32)cc1Oc1cc(C=O)ccc1O	inactive	inactive		
CC(=O)Nc1sc2c(c1-c1ccc3c(c1)OCCCO3)CCNC2	inactive	inactive		
CCCn1c(-c2ccc(F)cc2)nc2c(NCCCN3CCCCC3C)nc(C)nc21 (stereo not drawn)	inactive	inactive		
Cc1ccc(S(=O)(=O)Nc2cnccc2C(=O)Nc2nc(-c3cccc(Cl)c3)cs2)cc1	inactive	inactive		
c1coc(CNc2nc(-c3cccs3)nc3ccccc23)c1	inactive	inactive		
CCN1CCN(Cc2ccc(C(=O)Nc3ccc(C)c(Oc4ccc5c(c4)CC(=O)N5)c3)cc2C(F)(F)F)CC1	inactive	inactive		

SMILES	Potency [1]	Potency [2]	activity change, negative = inhibition [1]	activity change, negative = inhibition [2]
NC(=O)C1CCN(c2nc(-c3cccnc3)cs2)CC1	inactive	inactive		
N[C@@H](Cc1ccc(OS(=O)(=O)c2ccccn2)cc1)C(=O)N1CCN(c2ccccc2)CC1	inactive	inactive		
COc1ccc(NC(=O)CSc2nnc(-c3cccc(S(=O)(=O)N4CCCC4)c3)n2-c2ccccc2)cc1	inactive	inactive		
COc1ccc(C2N=C(Nc3nc4ccccc4o3)NC3=C2C(=O)CCC3)cc1 (stereo not drawn)	inactive	inactive		
C=C1C(=O)O[C@@H]2/C=C(\CO)CC/C=C(\CO)[C@H](OC(C)=O)C(OC(=O)C(C)CC)C12 (stereo partly drawn)	inactive	inactive		
Cc1cc(NS(=O)(=O)c2ccc(NC(=O)Cc3ccc(Cl)cc3Cl)cc2)no1	inactive	inactive		
CC1(C)CC[C@]23CO[C@@]4(CCC5[C@@]6(C)CC[C@H](O[C@@H]7OC[C@H](O[C@@H]8O[C@H](CO)[C@@H](O)[C@H](O)[C@H]8O)[C@H](O)[C@H]7O[C@@H]7O[C@H](CO)[C@@H](O[C@@H]8O[C@H](CO)[C@@H](O)[C@H](O)[C@H]8O)[C@H](O)[C@H]7O)[C@@](C)(CO)C6CC[C@@]5(C)[C@]4(C)C[C@H]2OC2OCC(O)C(O)C2O)C3C1 (stereo partly drawn)			-1.32% [at 11.2 µM]	1.39% [at 11.2 µM]
COc1ccc(-c2ccc(NC(=O)c3cccs3)cn2)cc1	inactive	inactive		
Cc1ccc(S(=O)(=O)Nc2ccccc2C(=O)Nc2cccc(-c3ccccc3)c2)cc1	inactive	inactive		
Cc1ccc(NC(=O)c2ccc3c(c2)CCC(=O)N3)cc1C	inactive	inactive		
C[C@@H]1O[C@@H](O[C@H]2[C@H](O[C@H]3CC[C@@]4(C)C(CC[C@]5(C)C4CC=C4[C@@H]6CC(C)(C)CC[C@]6(C(=O)O)CC[C@]45C)[C@]3(C)CO)OC[C@H](O)[C@@H]2O)[C@H](O)[C@H](O[C@@H]2OC[C@@H](O)[C@H](O)[C@H]2O)[C@H]1O (stereo partly drawn)	inactive	inactive		
O=C(OCC#CCSc1nnc(-c2cccc3ccccc23)o1)c1ccc2ccccc2c1	inactive	inactive		
CN(C)[C@@H]1CCN(c2cccc(Nc3nn4c(=O)c5ccccc5nc4s3)c2)C1	inactive	inactive		
c1cncc(-c2ccc(CNc3nc(-n4ccnc4)nc4ccccc34)cc2)c1	inactive	inactive		
CNc1oc(-c2cccc3ncccc23)nc1C#N	inactive	inactive		
CC(C)(C)c1ccc(NC(=O)c2cccs2)cn1	inactive	inactive		
CC(C)COc1ccc(-c2csc(N3CCC(C(N)=O)CC3)n2)cc1	inactive	inactive		
